# Experimental data from the supplement of paper PMC10849652.
# Of roughly 8,800 targets only a part is listed; those with a hit were picked by preference. About 0.5% of all pairs of compound and target were hits. A number with no mark means an inactive call.
# How the values were obtained:
# Experiment in all cases: log2 fold change, soluble protein after heating vs DMSO (PISA); higher = thermal stabilisation; K562 lysate, 10 uM; active = over 0.2 and 3.5 SD of the protein, either way, in both replicates (recomputed)
# [1] = compound: C#Cc1cccc(Nc2ncnc3cc(OCCOC)c(OCCOC)cc23)c1 [erlotinib]
# How it was run: (§1)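 Thermal stability, expressed as log-two fold change relative to solvent controls, is given from duplicates. Crude K562 extract in PBS pH 7.4 with 1 mM MgCl2, at 1 mg/mL protein, was treated with 10 μM compound for 30 min and heated in aliquots for 3 min across 48°C-58°C. After pooling, adjustment to 0.5% NP-40 at 4°C and centrifugation at 21,000xg for 90 min, supernatant protein was measured by TMTpro 16plex LC-MS/MS with channel sums equalised.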
# [2] = compound: C/C(=N\NC(=O)C1=CC(=CC=C1)S(=O)(=O)N2CCOCC2)/C3=C(C=CC(=C3)Cl)O
# How it was run: as §1
# [3] = compound: C1=CC(=CC=C1C2=NC3=C(N2)C=C(C=C3)C(=O)N)OC4=CC=C(C=C4)Cl
# How it was run: as §1
# [4] = compound: C1=CC2=C(C=CC(=C2)/C=C\3/C(=O)NC(=NCC4=CC=CS4)S3)N=C1
# How it was run: as §1
# [5] = compound: C1=CC2=NC=CN=C2C=C1/C=C/3\C(=O)NC(=O)S3
# How it was run: as §1
# [6] = compound: C1=CC=C(C=C1)C2=NC(=C(N2)C3=CC=NC=C3)C4=CC(=C(C=C4)Cl)O
# How it was run: as §1
# [7] = compound: C1=CC=C2C(=C1)C3=NNC4=CC=CC(=C43)C2=O
# How it was run: as §1
# [8] = compound: C1CCN(C1)C(=O)NC2=CC=CC(=C2)NC3=NC=C(C(=N3)NCCC4=CN=CN4)Br
# How it was run: as §1
# [9] = compound: C1CN(CCC1(CC2=CC=C(C=C2)Cl)N)C3=NC=NC4=C3C=CN4
# How it was run: as §1
# [10] = compound: C1COCCN1CCN2C3=CC=CC=C3N=C2NC(=O)C4=CC(=CC=C4)[N+](=O)[O-] [IRAK-1-4 Inhibitor I]
# How it was run: as §1
# [11] = compound: C=CC(=O)N1CCC[C@@H](n2nc(-c3ccc(Oc4ccccc4)cc3)c3c(N)ncnc32)C1 [ibrutinib]
# How it was run: as §1
# [12] = compound: CC(=O)c1cnc2ccc(-c3cc(Cl)c(O)c(Cl)c3)nc2c1N[C@H]1CC[C@H](CN(C)C)CC1
# How it was run: as §1
# [13] = compound: CC(C)(C)Cn1c(N)nc2ccc(-c3[nH]c(C(C)(C)C)nc3-c3ccc(F)cc3)nc21 [ralimetinib]
# How it was run: as §1
# [14] = compound: CC(C)(O)CC(=O)NCCn1ccc2ncnc(Nc3ccc(Oc4cccc(C(F)(F)F)c4)c(Cl)c3)c21
# How it was run: as §1
# [15] = compound: CC(C)C1=C2N=C(C=C(N2N=C1)NCC3=CC=CC=C3)NCCCCCCN
# How it was run: as §1
# [16] = compound: CC1=C(C(CC(=O)N1)C2=CC=C(C=C2)C(F)(F)F)C(=O)NC3=C(C=C4C(=C3)C=NN4)F
# How it was run: as §1
# [17] = compound: CC1=C(C2=C(C=C1)C(=O)C3=CC=CC=C3N2CCCN)C
# How it was run: as §1
# [18] = compound: CC1=C(C=C(C=C1)NC(=O)C2=CC(=CC=C2)C(C)(C)C#N)NC3=CC4=C(C=C3)N=CN(C4=O)C
# How it was run: as §1
# [19] = compound: CC1=C(C=C(C=C1)NC(=O)C2=CC(=CC=C2)N(C)C)NC(=O)C3=CC=C(C=C3)O
# How it was run: as §1
# [20] = compound: CC1=CC=C(C=C1)SC2=C3C=C(SC3=CN=C2)C(=O)N
# How it was run: as §1
# UniProt Q7Z4H7, sequence (Q7Z4H7 whole entry, looked up): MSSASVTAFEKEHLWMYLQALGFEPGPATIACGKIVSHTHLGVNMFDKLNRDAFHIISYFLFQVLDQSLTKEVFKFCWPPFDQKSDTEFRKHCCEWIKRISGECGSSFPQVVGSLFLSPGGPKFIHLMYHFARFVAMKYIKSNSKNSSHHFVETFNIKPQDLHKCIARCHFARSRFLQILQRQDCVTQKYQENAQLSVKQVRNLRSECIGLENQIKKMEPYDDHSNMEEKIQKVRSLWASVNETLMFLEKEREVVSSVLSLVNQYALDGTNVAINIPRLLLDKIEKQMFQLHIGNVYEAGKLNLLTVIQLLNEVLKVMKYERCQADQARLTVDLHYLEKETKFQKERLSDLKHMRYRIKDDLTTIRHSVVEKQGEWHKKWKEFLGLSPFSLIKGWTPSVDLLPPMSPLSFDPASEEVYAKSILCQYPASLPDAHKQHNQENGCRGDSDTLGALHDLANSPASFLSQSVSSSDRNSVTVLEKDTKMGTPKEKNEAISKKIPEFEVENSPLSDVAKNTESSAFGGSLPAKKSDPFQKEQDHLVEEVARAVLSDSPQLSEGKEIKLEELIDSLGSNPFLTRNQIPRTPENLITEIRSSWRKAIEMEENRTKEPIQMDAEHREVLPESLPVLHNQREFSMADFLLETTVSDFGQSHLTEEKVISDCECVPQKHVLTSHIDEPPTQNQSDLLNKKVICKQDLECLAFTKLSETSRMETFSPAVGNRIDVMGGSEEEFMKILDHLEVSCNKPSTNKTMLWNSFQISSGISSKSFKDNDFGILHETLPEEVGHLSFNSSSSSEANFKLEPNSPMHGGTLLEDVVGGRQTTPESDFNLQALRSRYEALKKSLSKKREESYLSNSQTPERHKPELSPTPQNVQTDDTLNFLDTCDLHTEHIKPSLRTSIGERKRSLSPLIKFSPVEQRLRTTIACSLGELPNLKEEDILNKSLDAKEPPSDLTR
# UniProt Q53T59, sequence (Q53T59 whole entry, looked up): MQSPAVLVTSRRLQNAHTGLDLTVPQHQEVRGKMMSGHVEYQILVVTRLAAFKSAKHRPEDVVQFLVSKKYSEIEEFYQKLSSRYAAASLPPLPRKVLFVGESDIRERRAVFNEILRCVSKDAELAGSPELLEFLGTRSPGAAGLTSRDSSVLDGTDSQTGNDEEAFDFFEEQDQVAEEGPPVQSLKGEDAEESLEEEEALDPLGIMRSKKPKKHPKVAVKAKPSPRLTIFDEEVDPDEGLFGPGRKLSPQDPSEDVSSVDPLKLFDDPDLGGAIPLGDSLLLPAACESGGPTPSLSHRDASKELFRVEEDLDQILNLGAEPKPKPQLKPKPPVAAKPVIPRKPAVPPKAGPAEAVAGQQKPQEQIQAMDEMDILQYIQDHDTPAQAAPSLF
# UniProt O15550, sequence (O15550 whole entry, looked up): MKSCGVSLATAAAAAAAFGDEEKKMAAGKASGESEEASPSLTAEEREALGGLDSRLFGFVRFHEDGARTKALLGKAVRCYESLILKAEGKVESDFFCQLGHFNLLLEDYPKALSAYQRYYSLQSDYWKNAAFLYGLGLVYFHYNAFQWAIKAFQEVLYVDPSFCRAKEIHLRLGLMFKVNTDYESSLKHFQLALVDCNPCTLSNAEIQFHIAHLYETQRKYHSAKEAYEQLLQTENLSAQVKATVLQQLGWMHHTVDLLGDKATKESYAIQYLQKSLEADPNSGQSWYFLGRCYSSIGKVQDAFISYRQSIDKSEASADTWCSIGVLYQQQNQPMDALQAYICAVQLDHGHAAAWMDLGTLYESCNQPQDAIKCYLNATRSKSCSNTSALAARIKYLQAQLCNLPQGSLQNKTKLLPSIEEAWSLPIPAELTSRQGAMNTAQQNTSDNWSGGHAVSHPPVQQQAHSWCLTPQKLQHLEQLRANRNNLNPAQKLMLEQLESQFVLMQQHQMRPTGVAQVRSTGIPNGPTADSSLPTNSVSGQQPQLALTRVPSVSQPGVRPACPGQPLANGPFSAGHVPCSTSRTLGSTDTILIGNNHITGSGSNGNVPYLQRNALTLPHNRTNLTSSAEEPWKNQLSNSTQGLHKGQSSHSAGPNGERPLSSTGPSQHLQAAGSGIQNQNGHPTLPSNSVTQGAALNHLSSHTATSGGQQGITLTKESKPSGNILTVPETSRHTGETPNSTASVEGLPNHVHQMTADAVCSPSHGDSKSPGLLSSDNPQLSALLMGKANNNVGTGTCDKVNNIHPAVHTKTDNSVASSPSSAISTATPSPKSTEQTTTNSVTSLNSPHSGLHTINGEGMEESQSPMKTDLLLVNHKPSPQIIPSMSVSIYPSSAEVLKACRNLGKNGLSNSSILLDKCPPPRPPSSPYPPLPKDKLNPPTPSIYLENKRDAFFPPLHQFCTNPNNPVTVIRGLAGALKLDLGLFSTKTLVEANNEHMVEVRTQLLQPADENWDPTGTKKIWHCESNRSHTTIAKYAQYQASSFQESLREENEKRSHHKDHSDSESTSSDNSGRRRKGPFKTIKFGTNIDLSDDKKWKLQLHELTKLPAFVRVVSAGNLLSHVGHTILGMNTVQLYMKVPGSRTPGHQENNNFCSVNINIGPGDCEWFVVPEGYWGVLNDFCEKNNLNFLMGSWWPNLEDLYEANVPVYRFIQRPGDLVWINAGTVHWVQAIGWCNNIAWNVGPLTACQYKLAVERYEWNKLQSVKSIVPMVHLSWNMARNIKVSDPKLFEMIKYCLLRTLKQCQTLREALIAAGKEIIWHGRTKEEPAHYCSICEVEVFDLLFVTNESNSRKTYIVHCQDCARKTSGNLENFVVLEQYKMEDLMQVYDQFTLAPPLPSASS
# UniProt Q01581, sequence (Q01581 whole entry, looked up): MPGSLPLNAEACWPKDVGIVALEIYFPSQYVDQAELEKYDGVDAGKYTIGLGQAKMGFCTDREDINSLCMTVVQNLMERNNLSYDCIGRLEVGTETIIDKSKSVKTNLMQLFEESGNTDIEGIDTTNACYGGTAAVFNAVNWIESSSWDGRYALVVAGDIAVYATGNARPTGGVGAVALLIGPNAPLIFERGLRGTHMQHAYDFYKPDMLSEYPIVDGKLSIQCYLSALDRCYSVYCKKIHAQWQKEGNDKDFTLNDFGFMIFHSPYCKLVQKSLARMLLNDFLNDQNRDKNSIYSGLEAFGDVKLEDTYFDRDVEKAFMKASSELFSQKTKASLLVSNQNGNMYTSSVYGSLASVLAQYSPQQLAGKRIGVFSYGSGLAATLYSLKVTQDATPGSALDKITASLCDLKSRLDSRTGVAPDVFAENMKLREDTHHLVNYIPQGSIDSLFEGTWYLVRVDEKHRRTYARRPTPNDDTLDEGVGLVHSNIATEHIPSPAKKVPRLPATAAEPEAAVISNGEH
# UniProt Q9BUJ2, sequence (Q9BUJ2 whole entry, looked up): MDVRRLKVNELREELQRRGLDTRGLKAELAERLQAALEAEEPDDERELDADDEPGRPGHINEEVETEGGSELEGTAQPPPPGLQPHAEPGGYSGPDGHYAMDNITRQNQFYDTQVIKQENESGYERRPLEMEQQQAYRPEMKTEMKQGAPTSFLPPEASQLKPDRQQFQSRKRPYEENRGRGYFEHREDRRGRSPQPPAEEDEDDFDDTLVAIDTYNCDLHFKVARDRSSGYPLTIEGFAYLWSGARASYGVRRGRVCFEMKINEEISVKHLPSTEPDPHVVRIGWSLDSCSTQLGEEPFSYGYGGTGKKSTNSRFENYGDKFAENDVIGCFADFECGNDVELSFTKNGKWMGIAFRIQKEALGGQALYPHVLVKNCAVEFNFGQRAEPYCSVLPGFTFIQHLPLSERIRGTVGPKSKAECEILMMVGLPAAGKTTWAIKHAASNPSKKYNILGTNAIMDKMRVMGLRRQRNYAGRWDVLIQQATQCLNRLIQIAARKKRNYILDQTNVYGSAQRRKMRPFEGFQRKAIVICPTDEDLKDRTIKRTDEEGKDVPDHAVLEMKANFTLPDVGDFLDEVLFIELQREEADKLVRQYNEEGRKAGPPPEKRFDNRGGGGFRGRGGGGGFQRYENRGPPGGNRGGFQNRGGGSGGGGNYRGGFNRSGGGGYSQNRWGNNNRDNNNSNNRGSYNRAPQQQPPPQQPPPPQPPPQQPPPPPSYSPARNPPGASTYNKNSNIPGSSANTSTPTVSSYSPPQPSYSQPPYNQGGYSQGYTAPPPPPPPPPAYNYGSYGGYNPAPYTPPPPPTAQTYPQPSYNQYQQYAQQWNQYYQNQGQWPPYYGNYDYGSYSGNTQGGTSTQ
# UniProt Q92769, sequence (Q92769 whole entry, looked up): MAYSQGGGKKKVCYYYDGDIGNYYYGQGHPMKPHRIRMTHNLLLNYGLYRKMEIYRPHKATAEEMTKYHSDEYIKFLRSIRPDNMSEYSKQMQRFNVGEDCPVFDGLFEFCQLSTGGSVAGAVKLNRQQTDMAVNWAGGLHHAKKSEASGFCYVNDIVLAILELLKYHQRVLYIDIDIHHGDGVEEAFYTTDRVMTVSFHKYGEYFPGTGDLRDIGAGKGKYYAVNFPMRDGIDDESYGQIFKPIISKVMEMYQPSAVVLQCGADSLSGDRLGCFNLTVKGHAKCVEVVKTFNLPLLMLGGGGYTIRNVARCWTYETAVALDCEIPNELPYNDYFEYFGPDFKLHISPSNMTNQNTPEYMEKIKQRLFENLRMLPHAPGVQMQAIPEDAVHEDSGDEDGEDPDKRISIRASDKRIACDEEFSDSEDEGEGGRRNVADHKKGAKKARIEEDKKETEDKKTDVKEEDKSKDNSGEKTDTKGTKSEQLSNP
# UniProt P09211, sequence (P09211 whole entry, looked up): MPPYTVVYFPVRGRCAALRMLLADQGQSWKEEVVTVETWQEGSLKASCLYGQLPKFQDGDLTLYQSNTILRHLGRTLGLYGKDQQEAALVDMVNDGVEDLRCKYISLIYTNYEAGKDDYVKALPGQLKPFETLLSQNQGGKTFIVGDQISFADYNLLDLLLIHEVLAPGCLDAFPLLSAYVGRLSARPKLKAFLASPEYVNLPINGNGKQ
Target,log2 fold change [1],log2 fold change [2],log2 fold change [3],log2 fold change [4],log2 fold change [5],log2 fold change [6],log2 fold change [7],log2 fold change [8],log2 fold change [9],log2 fold change [10],log2 fold change [11],log2 fold change [12],log2 fold change [13],log2 fold change [14],log2 fold change [15],log2 fold change [16],log2 fold change [17],log2 fold change [18],log2 fold change [19],log2 fold change [20]
HSPA14 (UniProt Q0VDF9),0.014,0.025,-0.009,0.009,0.012,0.049,-0.035,0.018,0.014,0.003,0.004,-0.008,0.009,-0.013,-0.032,-0.02,-0.009,-0.012,0.033,0.004
HS1BP3 (UniProt Q53T59),-0.019,-0.04,0.007,-0.013,-0.027,-0.031,0.029,-0.022,0.01,0.01,-0.01,0.001,0.017,0,-0.013,0.005,0.056,0.016,-0.005,-0.013
KEAP1 (UniProt Q14145),0.048,0.006,0.018,-0.005,0.014,0.015,-0.006,0.038,0.018,-0.006,0.014,0.001,0.017,-0.014,-0.015,-0.026,-0.049,0.012,0.019,-0.024
HDAC2 (UniProt Q92769),-0.02,0.021,-0.001,0.012,-0.013,-0.004,-0.009,-0.013,-0.001,-0.017,0,-0.008,-0.005,-0.029,-0.001,-0.013,-0.01,-0.025,-0.016,-0.013
KDM1A (UniProt O60341),-0.005,0.106,0.021,0,-0.006,-0.019,-0.071,-0.019,-0.009,-0.003,0.007,-0.011,0.018,-0.016,0.019,-0.004,0.003,-0.004,0.044,0.003
HK2 (UniProt P52789),0.013,0.007,-0.045,0.019,-0.01,0.026,-0.027,-0.016,0.004,-0.002,0.021,-0.005,0.019,0.006,-0.029,-0.007,0.006,0.008,0.002,0.011
HIST2H2AA3 (UniProt Q6FI13),-0.012,-0.956,0.002,-0.054,-0.05,0.126,0.012,0.083,0.019,-0.055,-0.011,-0.014,-0.112,0.065,0,-0.012,0.028,-0.046,0.032,0.045
HADHA (UniProt P40939),-0.08,0.042,0.387 (active),0.014,-0.087,-0.003,0.026,-0.067,0.04,0.031,0.078,-0.057,0.012,0.05,-0.042,-0.031,-0.01,0.055,-0.033,0.077
HNRNPUL1 (UniProt Q9BUJ2),-0.039,0.011,0.002,-0.016,-0.023,-0.045,0.03,0.01,-0.02,-0.032,0.028,-0.13,0.017,-0.014,-0.019,0,-0.012,-0.275 (active),0,0.007
GSTP1 (UniProt P09211),-0.008,0.035,-0.024,0.036,0.08,-0.002,0.007,-0.022,-0.022,0,-0.012,0.042,0.011,-0.003,0.021,-0.011,0.036,-0.025,0.003,-0.003
ILKAP (UniProt Q9H0C8),-0.042,-0.01,-0.007,0.027,-0.021,-0.005,0.015,-0.022,-0.043,0.004,-0.018,0,-0.007,0.031,-0.032,0.007,0.037,-0.016,0,-0.002
HMGCS1 (UniProt Q01581),-0.003,-0.035,0.006,-0.001,-0.005,0.014,0.004,0.003,0.012,-0.009,-0.012,-0.006,0.012,-0.01,-0.001,-0.011,0.013,-0.001,0.006,0.015
IFNGR1 (UniProt P15260),0.06,-0.064,0.07,-0.134,-0.127,-0.021,-0.264,-0.075,0.073,0.107,-0.033,-0.12,-0.018,-0.256,-0.014,0.162,-0.077,0.017,0.073,-0.213
HAUS6 (UniProt Q7Z4H7),0.031,0.102,-0.038,-0.035,-0.008,0.019,0.024,-0.015,0.039,0.017,0.025,-0.054,0.027,-0.003,-0.015,0.029,0.01,-0.008,0.073,0.078
IARS2 (UniProt Q9NSE4),-0.025,0.014,0.026,0.005,0.013,-0.007,-0.043,-0.01,0.054,0.016,-0.006,-0.008,-0.005,0.007,-0.025,-0.031,0.016,0.005,0.013,-0.031
KDM6A (UniProt O15550),-0.022,-0.039,0.061,0,0.006,0.023,-0.064,0.004,0.045,0.017,-0.007,0.012,0.003,-0.028,0.025,-0.007,-0.065,0.009,-0.004,0.022
